Compound activity (PubChem)
Most compounds without a hit are left out; they make up all but 3.5% or so of the library.
GPR151 ag: activators of human GPR151, primary screen, cell-based, PathHunter beta-arrestin, luminescence; G-protein coupled receptor 151 (Homo sapiens), Q8TDV0; activation, % at 11.2 µM; PathHunter beta-arrestin GPR151 cells; 650,000 compounds, 1% hits; in the data active = activation above about 4.9%
Target sequence (Q8TDV0 whole entry, looked up): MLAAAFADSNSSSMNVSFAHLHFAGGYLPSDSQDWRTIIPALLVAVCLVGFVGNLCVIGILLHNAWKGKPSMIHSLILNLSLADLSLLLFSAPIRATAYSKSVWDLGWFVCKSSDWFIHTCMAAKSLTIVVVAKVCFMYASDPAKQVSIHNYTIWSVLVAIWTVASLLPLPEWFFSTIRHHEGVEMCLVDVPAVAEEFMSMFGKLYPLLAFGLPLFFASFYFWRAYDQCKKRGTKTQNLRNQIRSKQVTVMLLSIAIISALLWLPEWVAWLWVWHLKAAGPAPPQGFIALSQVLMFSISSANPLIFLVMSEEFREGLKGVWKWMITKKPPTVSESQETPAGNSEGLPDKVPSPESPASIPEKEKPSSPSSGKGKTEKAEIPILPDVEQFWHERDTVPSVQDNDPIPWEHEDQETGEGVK
TEAD-YAP block: TEAD-YAP interaction inhibition, primary screen, TEAD-YAP interaction inhibitor project, luminescence, HEK-TIYL cells | TEAD-Gal4/YAP UAS-luciferase luminescence | inhibition, % at 9.12 µM | 640,000 compounds, 1.4% hits | AID 1259422, 2018; in the data active = inhibition above about 32%
MITF primary: MITF inhibitors, primary screen, biochemical, AlphaScreen, human. Microphthalmia-associated transcription factor (Homo sapiens), O75030. 650,000 compounds, 0.91% hits. AID 1259374, 2018. AlphaScreen MITF homodimerization, bead proximity signal. inhibition, % at 2.6 µM; in the data active = inhibition above about 50%
FBW7 activator: FBW7 E3 ligase activators, primary screen, biochemical, AlphaScreen, human; AlphaScreen FBW7–phospho-cyclin E peptide binding, activator screen; normalized activity (activation), % at 26.1 µM; 650,000 compounds, 0.13% hits; AID 1259310, 2017; in the data active = normalized activity above about 1.9%;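 also: purified mutant Fbw7 with reduced substrate affinity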
MITF inh conf: MITF inhibitors, retest of hits, confirmation, biochemical, AlphaScreen, triplicate; shares compounds with MITF primary; AlphaScreen MITF homodimerization, biotin/His-MITF beads; inhibition, % at 2.6 µM; 4,700 compounds, 16% hits;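 active = inhibition above a cutoff derived from the DMSO control wells, cut at about 28% in these data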;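 also: inhibitors lower the bead chemiluminescence by keeping MITF from dimerizing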
AlphaScreen DR: AlphaScreen optical interference compounds, dose response, counter-screen, biochemical, HTS; shares compounds with MITF primary; AlphaScreen optical interference counterscreen, cell-free; IC50, µM; 480 compounds, 6% hits; AID 1259373, 2018; call rule not given here
AlphaScreen intf2: AlphaScreen optical interference compounds, counter-screen for MITF inhibitor project, biochemical, triplicate; shares compounds with MITF primary; LysRS AlphaScreen counterscreen, signal interference; inhibition, % at 2.6 µM; 4,700 compounds, 7.6% hits; AID 1259376, 2018;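 active = inhibition above a cutoff derived from the DMSO control wells, cut at about 30% in these data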
Each line names hits and unclear results; the compound was inactive in the other large screens (follow-up assays come after a bar, where shown).

Cc1ccccc1CSc1ncccc1C(=O)N1CCN(c2cccc(Cl)c2)CC1	none
Cc1ccc(C(C)C)c(OCC#CCN2CCOCC2)c1	MITF primary 54.9 | MITF inh conf inactive | AlphaScreen intf2 inactive
O=C(CN1CCCCCCC1)N/N=C/c1ccc(F)c(Br)c1	MITF primary 57 | MITF inh conf inactive | AlphaScreen intf2 inactive
COc1ccc(S(=O)(=O)N2CCn3cccc3C2c2ccccc2F)cc1C (configuration not stated)	MITF primary 58.3 | MITF inh conf inactive | AlphaScreen intf2 inactive
CC(C)CN(CC(C)C)CN1C(=O)NC2(CCC(C)CC2)C1=O (configuration not stated)	none
COc1cccc(CN2CCCC(C(=O)N3CCCCC3)C2)c1 (configuration not stated)	MITF primary 69.3 | MITF inh conf inactive | AlphaScreen intf2 inactive
COCCNCC(=O)Nc1nc(C)cs1	MITF primary 70.4 | MITF inh conf inactive | AlphaScreen intf2 inactive
CCOC(=O)Cn1cc(C=O)c2ccccc21	none
O=C(CCCCC1SCC2NC(=O)NC21)NC1(c2ccc(F)cc2)CCCC1 (configuration not stated)	MITF primary 109 | MITF inh conf 88 | AlphaScreen DR 4.3 | AlphaScreen intf2 inactive
c1ccc(-c2ccc(OCCCn3cncn3)cc2)cc1	MITF primary 61 | MITF inh conf inactive | AlphaScreen intf2 inactive
COc1ccc(NC(=O)CC(NCc2ccccn2)C(=O)O)cc1 (configuration not stated)	MITF primary 110 | MITF inh conf 107 | AlphaScreen intf2 100
COc1ccc(NC(=O)CNCCN2CCOCC2)cc1	MITF primary 93.2 | MITF inh conf inactive | AlphaScreen intf2 inactive
COc1ccc(CN2CCN(CCCc3ccccc3)CC2)cc1OC	MITF primary 59 | MITF inh conf inactive | AlphaScreen intf2 inactive
COc1ccc(NC(=O)C2=C(C)NC(=S)NC2c2c(OC)ccc3ccccc23)c(OC)c1 (configuration not stated)	none
Fc1cccc(CN2CCN(Cc3cccnc3)CC2)c1	MITF primary 85 | MITF inh conf inactive | AlphaScreen intf2 inactive
CC(=O)N1CCN(S(=O)(=O)c2ccc(S(=O)(=O)N3CCC(C)CC3)cc2)CC1	none
COc1cc(OC)c(OC)cc1CN1CCC(O)CC1	none
O=C(NCc1ccc2c(c1)OCO2)C1CCC(CNc2nc(=S)[nH]c3ccccc23)CC1 (configuration not stated)	MITF primary 57 | MITF inh conf inactive | AlphaScreen intf2 inactive
CCCOc1ccc(/C=C2/N=C(c3ccccc3)OC2=O)cc1OC	none
COc1ccc(C(=O)Nc2ccc(NC(=O)c3ccccn3)cn2)cc1	none
COc1cc(OC)c(OC)cc1CN1CCN(Cc2ccccc2C)CC1	MITF primary 74 | MITF inh conf inactive | AlphaScreen intf2 inactive
O=C(Nc1ccc2c(c1)OCCO2)c1ccccc1Br	TEAD-YAP block 37
CCC1(C)Cc2c(sc3nn[nH]c(=O)c23)CO1 (configuration not stated)	MITF primary 94 | MITF inh conf inactive | AlphaScreen intf2 inactive
O=C1CCC(CCNCCOc2ccc(F)cc2)N1Cc1cccc(-n2cccn2)c1 (configuration not stated)	none
COc1ccc(OCCN2CCN(S(=O)(=O)c3ccc4c(c3)OCCO4)CC2)cc1	MITF primary 85 | MITF inh conf inactive | AlphaScreen intf2 inactive
O=C(NCc1nnc2n1CCN(C(=O)CC1=CCCCC1)CC2)c1ccncc1	none
CN(CCc1ccccn1)Cc1ccncc1	MITF primary 83 | MITF inh conf inactive | AlphaScreen intf2 inactive
CCN1CCN(C/C=C/c2ccccc2[N+](=O)[O-])CC1	MITF primary 60 | MITF inh conf inactive | AlphaScreen intf2 inactive
COc1cc(OC)c(OC)cc1CN1CCN(C2CCC(C)CC2)CC1 (configuration not stated)	MITF primary 72 | MITF inh conf inactive | AlphaScreen intf2 inactive
CCCNC(=O)c1ccc2nc(N3CCc4ccccc4C3)sc2c1	none
Cc1cccnc1NC(=O)c1c(O)c2c([nH]c1=O)CCCC2	none
CCOC(=O)CCCC/C(=N\O)c1[nH]c(=O)[nH]c1C	MITF primary 99 | MITF inh conf 97 | AlphaScreen intf2 65
CCN(CC)C(=O)c1c[nH]c2ccc(S(=O)(=O)Nc3ccccc3F)cc2c1=O	none
COC(=O)c1c(NC(=O)COc2ccc(C)c(C)c2)sc2c1CCC(C)C2 (configuration not stated)	none
C[C@H]1C(=O)N2CCN(C(=O)NC3CCCCC3)C[C@@H]2C(=O)N1C	MITF primary 78.1 | MITF inh conf 74.2 | AlphaScreen DR inactive | AlphaScreen intf2 inactive
Cc1ccc(C(=O)Nc2ccc(O)cc2C(=O)O)cc1	none
CN(CCOc1ccccc1)CC(=O)Nc1ccc(C(F)(F)F)cc1	MITF primary 66 | MITF inh conf inactive | AlphaScreen intf2 inactive
COc1ccc(-n2c(SCC(=O)/C(C#N)=C(\C)N)nc3ccccc32)cc1	MITF primary 70 | MITF inh conf inactive | AlphaScreen intf2 inactive
Cc1ccc(NC(=O)CC2NCCNC2=O)cc1C (configuration not stated)	MITF primary 71.6 | MITF inh conf inactive | AlphaScreen intf2 inactive
Cc1nc(-c2cncc(-c3ccccc3)c2)cc(N2CCN(CCO)CC2)n1	none
CCCn1c(CCC(=O)Nc2ccc(C)c(F)c2)nc2cccnc21	none
CC(=O)Nc1nnc(-c2cccc([N+](=O)[O-])c2)s1	none
Cc1cc(C)c(C)c(OCCN2CC(C)OC(C)C2)c1 (configuration not stated)	MITF primary 71 | MITF inh conf inactive | AlphaScreen intf2 inactive
CN1C(=O)N(C)C2NC(=O)NC21 (configuration not stated)	none
Cc1nc(SCC(=O)c2ccc3c(c2)OCCO3)c2ccccc2n1	none
CC(C)(C)NCCOCCOc1ccccc1I	none
COc1cccc(C(=O)N2CCN(Cc3ccc(OC)cc3OC)CC2)c1	MITF primary 52.6 | MITF inh conf inactive | AlphaScreen intf2 inactive
O=C(c1cnn(-c2ccccc2)n1)N1CCN(c2cc(N3CCCCC3)ncn2)CC1	none
